Sampled rows, rich in hits. Any-hit rate of the full collection: about 5.6%.
PKM2 activator – increases activity of human pyruvate kinase M2; P14618; purified PKM2, Kinase-Glo ATP luminescence, activation; response scale: 0% is enzyme alone, no compound; Potency, µM (highest dose often 57.5 µM), for inactives: top-dose activation, usual class: activators; hit rate 0.34% among 260,000; further: potency means the concentration at half of the fitted maximal effect; nearly all actives have a fitted effect of over 55% in size
Target sequence (P14618 whole entry, looked up): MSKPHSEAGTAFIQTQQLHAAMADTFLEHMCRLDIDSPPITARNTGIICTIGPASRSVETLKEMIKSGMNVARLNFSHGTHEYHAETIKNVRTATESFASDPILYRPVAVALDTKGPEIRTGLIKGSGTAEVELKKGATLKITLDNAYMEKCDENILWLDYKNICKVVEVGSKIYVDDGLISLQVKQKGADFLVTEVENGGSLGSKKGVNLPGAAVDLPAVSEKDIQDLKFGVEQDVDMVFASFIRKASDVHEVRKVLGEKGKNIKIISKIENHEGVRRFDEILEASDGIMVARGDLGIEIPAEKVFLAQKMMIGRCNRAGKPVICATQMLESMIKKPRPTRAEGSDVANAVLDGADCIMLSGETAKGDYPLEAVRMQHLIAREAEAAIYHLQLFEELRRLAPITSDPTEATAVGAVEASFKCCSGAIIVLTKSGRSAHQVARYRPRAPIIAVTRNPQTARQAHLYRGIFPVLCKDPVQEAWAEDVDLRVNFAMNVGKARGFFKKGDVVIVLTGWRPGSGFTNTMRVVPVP
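ATP formation by purified human PK-M2, quantified via coupled luciferase luminescence after 1 h at room temperature with 0.1 mM ADP and 0.5 mM PEP final.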
VP16 counter – inhibits Gal4-VP16 luciferase reporter, ROR gamma counter-screen; hit rate 3.5% among 310,000; AID 2546; Drosophila S2 Gal4-VP16 UAS-luciferase, luminescence, 20 h; Potency, µM (titrated, usually from 53.6 µM), inactives show at the top dose activity, negative = inhibition, usual class: inhibitors;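 further: Gal4-VP16 expression switched on by copper sulfate through the metallothionein promoter; potency means the concentration at half of the fitted maximal effect; nearly all actives have a fitted effect of over 50% in size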
RORg inh – inhibitors of mouse ROR gamma transcriptional activity; Drosophila S2 Gal4-RORgamma UAS-luciferase reporter, 20 h; Potency, µM (highest dose often 53.6 µM), inactives show at the highest dose activity change, negative = inhibition, hits mostly inhibitors; hit rate 5.4% among 310,000; further: potency means the concentration at half of the fitted maximal effect; nearly all actives have a fitted effect of over 60% in size
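Compounds are pin-transferred onto Drosophila Schneider cells expressing a copper-inducible Gal4–ROR gamma transactivation domain fusion. After 1 hr, copper sulfate is added to 700 uM final; luciferase is read 20 hr later.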
CtBP-E1A blk – blocks the CtBP interaction with E1A; activity change, % (test concentration not listed); AlphaScreen GST-E1A/His-CtBP binding, 1536-well; active compounds read low; hit rate 0.49% among 340,000; AID 651724; in the data active means activity change below about -65%; inconclusive means mostly about -30% to -63%
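GST-E1A and His-tagged CtBP (125 nM each as 5X stock) were preincubated with pin-transferred compound for 2 h at 37 °C in the dark, then glutathione donor and nickel acceptor beads were added for 1 h before AlphaScreen reading.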
Six1-Eya2 inh – Six1/Eya2 interaction inhibition; hit rate 0.56% among 360,000; AID 651725; activity change, % (no concentration beside the values); Q15475+O00167; AlphaScreen GST-Six1/His-Eya2 binding, biochemical; active compounds read low; in the data active means activity change below about -65%; inconclusive means mostly about -30% to -63%
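AlphaScreen luminescence read after one hour at 37 °C in darkness. Pin-transferred compounds met GST-Six1 and His-Eya2 protein (5X stock 250 nM/500 nM) plus glutathione donor and Ni-chelate acceptor beads (5X, 50 ug/mL).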
* = called active by the depositor; ? = inconclusive; / = no result shown; [ ] = another dose, or the depositor's remark. Unless noted, the call rests on the fitted dose curve; in most records, active means well fitted curve in the direction sought with a large enough effect; inconclusive means small, poorly fitted or top-dose-only effect, or another doubt; inactive means no such curve, though single readings can be large; an effect the other way counts as inactive or inconclusive. On the % scale 0 is the no-effect control and ±100 the full control effect.

SMILES | PKM2 activator | VP16 counter | RORg inh | CtBP-E1A blk | Six1-Eya2 inh
CCCOc1ccc(C(=O)NNC(=S)NC(=O)c2cc(-c3ccc(Cl)cc3)nc3ccccc23)cc1 | -2% | ? | 0.11µM* | -7 | -7
CCNc1nc(SC(C(C)=O)C(C)=O)nc(N(C)C)n1 | -4% | -27% | 5µM* | 5 | 5
O=C1NC2(CCCCC2)N=C1c1ccc(Br)cc1 | -2% | ? | 13µM* | 2 | -4
Oc1ccccc1-c1nnc(-c2ccc(C(F)(F)F)cc2)o1 | -5% | 6.3µM* | 3.5µM* | 6 | 10
Cc1ccc(-c2nnc(SCC(=O)N/N=C/c3ccc(C)s3)n2-c2ccc(C)cc2)cc1 | 5% | ? | 18µM* | 13 | 4
Cc1noc(C)c1C(=O)Nc1nnc(-c2ccccc2)s1 | 1% | ? | 11µM* | -2 | 7
Cc1ccccc1OCC(=O)Nc1ccc(Cc2ccncc2)cc1 | -21% | 10µM* | ? | -23 | -12
Cc1c(-n2c(SCC(=O)O)nnc2-c2ccccc2Br)c(=O)n(-c2ccccc2)n1C | -1% | 7% | 3% | -8 | 5
COc1ccc(CCNC(=O)COC(=O)c2cc(=O)[nH]c3ccccc23)cc1 | / | / | / | 3 | 7
CCN1CC(CN(C)Cc2nc(Cc3ccccc3)no2)CC1=O (stereo not drawn) | 1% | -2% | 7% | 7 | 0
COc1ccc(C(N)c2csc(Nc3nncc4ccccc34)n2)cc1 (stereo not drawn) | / | / | / | -2 | 2
Cc1ccc(C(=O)NNC(=S)NCC2CCCO2)cc1[N+](=O)[O-] (stereo not drawn) | -5% | -22% | 5.6µM* | 8 | 6
CC(C)(C)c1ccc(/C=C/C(=O)Nc2cccnc2)cc1 | / | -10% | 8% | -3 | 3
NNC(=O)c1ccc(O)cc1O | 0% | 3.2µM* | 1.3µM* | 13 | -7
COc1cccc(CNC(=O)CSc2ccc(-c3ccccn3)nn2)c1 | 8% | -2% | -18% | -74* | -65*
O=S(=O)(c1ccc(N2CCCC2)cc1)C(F)(F)F | -3% | 5.6µM* | ? | 14 | 17
COc1ccc(NC(=S)N/N=C/c2cccn2Cc2ccc(F)cc2Cl)cc1 | -4% | 2.8µM* | 0.79µM* | -6 | ?
Cn1cccc1/C=N\NC(=O)C1COc2ccccc2O1 (stereo not drawn) | / | 9% | -33% | / | -9
OCC[C@@H]1C[C@H](O)[C@@H](O)[C@@]2(OCCc3ccccc32)O1 | -1% | -3% | -15% | -9 | -2
Cn1cccc1C(=O)N1CCC2(CC1)CN(C(=O)Nc1cccc(C#N)c1)C2 | / | 4% | -3% | / | /
Cc1nc(Oc2ccccc2)c2ccccc2n1 | 10% | 1% | -27% | 7 | 1
O=C(N/N=C/c1ccc(O)cc1)c1ccc(NC(=O)c2ccccc2Br)cc1 | 2% | -24% | -33% | ? | ?
CCC(CC)c1nnc(NC(=O)CSCC(=O)Nc2cc(C)on2)s1 | / | / | / | 10 | 2
CC(Sc1nnc(NCc2ccccc2)s1)C(=O)Nc1ccc2c(c1)C(=O)c1ccccc1C2=O (stereo not drawn) | -1% | -9% | -27% | -82* | -66*
Cc1cc(OC(=O)c2ccc(S(=O)(=O)N(C)C)cc2)c([N+](=O)[O-])c(=O)[nH]1 | 4% | -1% | -25% | 3 | 6
SMILES | PKM2 activator | VP16 counter | RORg inh | CtBP-E1A blk | Six1-Eya2 inh
Cn1ccc(C(=O)NC(=S)N2CCSCC2)n1 | -1% | -10% | 11µM* | -13 | -6
Cc1c(S(=O)(=O)Nc2ccc(Oc3ccccc3)cc2)c(=O)n(C)c(=O)n1C | 0% | -22% | 42% | 1 | 0
COc1cc(NS(=O)(=O)c2ccc(N/C=C(\C#N)c3nc4ccccc4o3)cc2)nc(OC)n1 | 0% | 2% | 44% | -24 | -21
O=C(Nc1nc2ccccc2s1)c1ccc(N2CCCCC2)c([N+](=O)[O-])c1 | 0% | ? | 10µM* | ? | ?
CCn1c(-c2cccc(S(=O)(=O)N3CCCC3)c2)n[nH]c1=S | 6% | -1% | ? | / | 5
O=c1c2c(nc3c(-c4ccc(Cl)cc4)c[nH]n13)CCCC2 | 16% | 6.3µM* | 2.2µM* | -27 | -22
COC(=O)C1=C(C)NC(=S)NC1c1sccc1C (stereo not drawn) | 2% | -10% | 16µM* | -3 | -18
CCN(CC)S(=O)(=O)c1ccc(C(=O)NC(=S)N2CCCCC2C)cc1 (stereo not drawn) | / | / | / | 9 | -5
COc1cc(C(=O)NC2CCN(CC(=O)Nc3cccc(C)c3C)CC2)cc(OC)c1OC | -9% | 21% | ? | 9 | -2
Cn1cnc2c1c(=O)n(Cc1cccc(F)c1)c(=O)n2C | 1%[11.5 µM] | 4% | -28% | / | 11
C[C@H](CO)N1C[C@H](C)[C@@H](CN(C)S(=O)(=O)c2ccccc2)Oc2c(NC(=O)CCC(F)(F)F)cccc2C1=O | / | / | / | 7 | -3
COc1ccc2no[n+]([O-])c2c1 | -8% | 7.1µM* | 6.3µM* | / | /
CC(=O)Nc1nc(-c2ccccc2)c(-c2ccccc2)o1 | -3% | ? | 13µM* | 11 | -2
O=C(c1ccc(F)cc1Cl)N1CCN(S(=O)(=O)c2cccs2)CC1 | 15% | 3% | -29% | -14 | 16
c1ccc(Oc2nc(-c3ccccn3)nc3ccccc23)cc1 | -6% | 3.2µM* | 0.63µM* | -94* | -79*
Cc1ccc(-n2ccc(=O)c(-c3ccnc(SCc4cccc(Cl)c4)n3)n2)cc1 | -6% | -9% | 0.28µM* | -4 | -2
COc1cc2ccccc2cc1C(=O)NNC(=O)c1ccccc1O | 0% | ? | 11µM* | / | /
CCOC(=O)Nc1nc(-c2ccccc2)c(C(=O)c2ccccc2)s1 | 1% | -22% | 13µM* | 3 | -4
Cc1ccc(C(=O)c2c(C)oc3c2C(=O)C(=O)c2ccccc2-3)cc1 | -4% | 3.5µM* | 5µM* | ? | -13

High-throughput results as filed in PubChem BioAssay.
